Records with an inconclusive call do not appear. Active and inactive are the calls of the source. Unless noted, calls follow the shape of the dose curve; as a rule, active = well fitted curve in the direction sought with a large enough effect in the repeat runs; inconclusive = weak or mixed curves; inactive = no such curve, though single readings can be large; an effect the other way counts as inactive or inconclusive.
Assays:
[1] = qHTS assay for small molecules that induce genotoxicity in human embryonic kidney cells expressing luciferase-tagged ATAD5 (AID 651632); also: potency is read from the fitted curve at half-maximal effect; nearly all actives have a fitted effect of over 15% in size
In short: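 HEK293T cells carrying a luciferase reporter tagged to ATAD5 were exposed to compound or DMSO vehicle for 16 hr at 37C, 5% CO2. Amplite was added, and after 30 min at room temperature luciferase activity was read as a marker of ATAD5 induction.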

[2] = qHTS assay for small molecule agonists of the p53 signaling pathway - cell viability (AID 651633; calls by dose curve;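 also: p53RE-bla HCT reporter cells with a stable beta-lactamase p53 reporter; series mostly up to about 83 µM; nearly all actives have a fitted effect of over 30% in size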)
In short: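 Viability counter-read: CellTiter-Glo luminescence (30 min, room temperature) in the same p53RE-bla plates. These plates had been exposed to compounds for 16 h at 37 C.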

[3] = qHTS assay for small molecules that induce genotoxicity in human embryonic kidney cells expressing luciferase-tagged ATAD5 - cell viability (AID 651634; calls by dose curve; also: nearly all actives have a fitted effect of over 25% in size)
In short: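 HEK293T cells expressing luciferase-tagged ATAD5 were exposed to compound or DMSO for 15.5 hr at 37C, 5% CO2. Viability was then read as live-cell protease activity by CellTiter-Fluor fluorescence after 30 min at 37C.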

[4] = qHTS assay for small molecule disruptors of the mitochondrial membrane potential - cell viability (AID 720634; calls by dose curve;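 also: human HepG2 liver cancer cells; series mostly up to about 83 µM; nearly all actives have a fitted effect of over 20% in size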)
In short: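 HepG2 cells seeded overnight at 37 C, then exposed to compound or DMSO for 1 hr at 37 C, 5% CO2. m-MPI dye added, then CellTiter-Glo for 30 min at room temperature; viability read as ATP luminescence.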

[5] = qHTS assay to test for compound auto fluorescence at 590 nm (red) in HepG2 cells (AID 720674)
In short: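 Red autofluorescence (Ex/Em 540/590 nm, Rose Bengal sodium equivalents) was measured in HepG2 cells, 2,000 per well in MEM plus 10% FBS, plated overnight at 37 C. Readings were taken 1 hr after adding 23 nL compound or DMSO, at 37 C and 5% CO2.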

[6] = qHTS assay to test for compound auto fluorescence at 535 nm (green) in HepG2 cells (AID 720675)
[7] = qHTS assay to test for compound auto fluorescence at 460 nm (blue) in HEK293 cells (AID 720678)
In short: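 HEK293 cells (2,000/well, medium with 10% dialyzed FBS) attached 4-5 hr, then exposed to compound overnight at 37C, 5% CO2. Blue fluorescence read at 405/460 nm, with triamterene as reference fluorophore.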

[8] = qHTS assay to test for compound auto fluorescence at 590 nm (red) in HEK293 cells (AID 720679)
In short: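 HEK293 cells (2,000/well, 10% dialyzed FBS) attached 4-5 hr, then dosed with compound or DMSO and incubated overnight at 37C, 5% CO2. Red fluorescence read at 540/590 nm, Rose Bengal sodium as reference fluorophore.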

[9] = qHTS assay to test for compound auto fluorescence at 535 nm (green) in HEK293 cells (AID 720680)
[10] = qHTS assay to test for compound auto fluorescence at 460 nm (blue) in HEK293 cell free culture (AID 720681)
In short: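 Blue fluorescence (Ex 405/Em 460 nm, triamterene-equivalent) was read immediately after pin transfer of compound or DMSO into medium (DMEM, 10% FBS) without cells.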

[11] = qHTS assay to test for compound auto fluorescence at 535 nm (green) in HEK293 cell free culture (AID 720682)
In short: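 Green-channel intensity (Ex/Em 485/535 nm) was recorded from compound-treated wells containing only DMEM with 10% FBS. Fluorescein provided the equivalency standard.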

[12] = qHTS assay to test for compound auto fluorescence at 590 nm (red) in HEK293 cell free culture (AID 720683)
In short: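 Red-channel autofluorescence of compounds in culture medium (DMEM, 10% FBS), no cells, measured at 540/590 nm. Rose Bengal sodium is the reference fluorophore for equivalence.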

[13] = qHTS assay to test for compound auto fluorescence at 590 nm (red) in HepG2 cell free culture (AID 720684)
In short: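 Steps: dispense MEM/10% FBS medium, no cells; pin compound or DMSO vehicle; read red channel, Ex/Em 540/590 nm. Output given as Rose Bengal sodium equivalents.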

[14] = qHTS assay to test for compound auto fluorescence at 460 nm (blue) in HepG2 cell free culture (AID 720685)
In short: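 Compound (23 nL) or DMSO pinned into cell-free MEM with 10% FBS; blue fluorescence read at 405/460 nm excitation/emission, expressed as auto-fluorescence equivalency to triamterene.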

[15] = qHTS assay to test for compound auto fluorescence at 535 nm (green) in HepG2 cell free culture (AID 720686)
[16] = qHTS assay to test for compound auto fluorescence at 460 nm (blue) in HepG2 cells (AID 720687)
In short: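 Blue-channel autofluorescence (Ex/Em 405/460 nm, triamterene-equivalent) was measured after 1 hr compound exposure at 37 C, 5% CO2. Cells were HepG2, plated overnight at 37 C in MEM plus 10% FBS.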

[17] = target: Glucocorticoid receptor (Homo sapiens) (UniProt P04150); test: qHTS assay to identify small molecule agonists of the glucocorticoid receptor (GR) signaling pathway (AID 720691; active = well fitted activation curve with a large enough effect in the signal ratio in the repeat runs, not every such curve was filed as active; the % refers to the signal ratio)
In short: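 GR-bla HeLa cells (beta-lactamase reporter under glucocorticoid response element) were plated 4 h at 37 C/5% CO2, given compounds in DMSO, and incubated 18 h at 37 C. LiveBLAzer B/G FRET substrate was added for 2 h at room temperature, then fluorescence intensity read.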

[18] = target: Glucocorticoid receptor (Homo sapiens) (UniProt P04150); test: qHTS assay to identify small molecule antagonists of the glucocorticoid receptor (GR) signaling pathway (AID 720692; active = well fitted inhibition curve with a large enough effect in the signal ratio in the repeat runs, not every such curve was filed as active; the % refers to the signal ratio; also: potency is read from the fitted curve at half-maximal effect)
In short: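 GR-bla HeLa cells (beta-lactamase reporter under glucocorticoid response element) were pre-plated 4 h at 37 C, treated with compounds plus 5 nM dexamethasone (final) for 18 h, then read by LiveBLAzer B/G FRET fluorescence after 2 h.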

[19] = qHTS assay to identify small molecule antagonists of the glucocorticoid receptor (GR) signaling pathway - cell viability counter screen (AID 720693); also: nearly all actives have a fitted effect of over 55% in size
[20] = qHTS assay for identifying genotoxic compounds that show differential cytotoxicity against isogenic chicken DT40 cell lines with known DNA damage response pathways - Rev3 mutant cell line (AID 743014); also: nearly all actives have a fitted effect of over 55% in size
[21] = qHTS assay for identifying genotoxic compounds that show differential cytotoxicity against isogenic chicken DT40 cell lines with known DNA damage response pathways - Rad54/Ku70 mutant cell line (AID 743015); also: potency is read from the fitted curve at half-maximal effect; nearly all actives have a fitted effect of over 60% in size
[22] = qHTS assay to identify small molecule antagonists of the androgen receptor (AR) signaling pathway - cell viability counter screen (AID 743033; also: nearly all actives have a fitted effect of over 45% in size)
[23] = target: Androgen receptor (Homo sapiens) (UniProt P10275); test: qHTS assay to identify small molecule antagonists of the androgen receptor (AR) signaling pathway (AID 743035; active = well fitted inhibition curve with a large enough effect in the signal ratio in the repeat runs, not every such curve was filed as active; the % refers to the signal ratio; also: potency is read from the fitted curve at half-maximal effect)
In short: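 HEK293 cells stably carrying a UAS-driven beta-lactamase reporter (AR-UAS-bla GripTite) were plated for 4 h at 37C, then given compound and the agonist R1881 and incubated 16 h. Reporter activity was read by LiveBLAzer B/G FRET fluorescence after 2 h at room temperature.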

[24] = target: Androgen receptor (Homo sapiens) (UniProt P10275); test: qHTS assay to identify small molecule agonists of the androgen receptor (AR) signaling pathway (AID 743036; active = well fitted activation curve with a large enough effect in the signal ratio in the repeat runs, with a control signal flat, not every such curve was filed as active; the % refers to the signal ratio)
In short: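 Cell-based FRET reporter assay: HEK293 line with a UAS-beta-lactamase construct, compounds added in DMSO, 16 h exposure at 37C, then 2 h substrate step at room temperature and fluorescence intensity read.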

[25] = target: Androgen receptor (Homo sapiens) (UniProt P10275); test: qHTS assay to identify small molecule agonists of the androgen receptor (AR) signaling pathway using the MDA cell line (AID 743040; also: nearly all actives have a fitted effect of over 20% in size)
In short: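 Cells plated, 5 h at 37C/0% CO2; compound or DMSO pinned; 16 h at 37C; ONE-Glo added; luminescence measured after 30 min at room temperature. Reporter line: MDA-kb2 with MMTV-luciferase responsive to AR and GR.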

[26] = qHTS assay to identify small molecule antagonists of the androgen receptor (AR) signaling pathway using the MDA cell line - cell viability counter screen (AID 743041; also: nearly all actives have a fitted effect of over 45% in size)
In short: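 Cells were plated at 3,000 per well and left 5 h. Compounds in DMSO were then pinned in, followed by R1881. After 16 h at 37C, CellTiter-Fluor fluorescence gave viability.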

[27] = target: Androgen receptor (Homo sapiens) (UniProt P10275); test: qHTS assay to identify small molecule antagonists of the androgen receptor (AR) signaling pathway using the MDA cell line (AID 743042; also: nearly all actives have a fitted effect of over 55% in size)
In short: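 Antagonist mode: compounds plus R1881 agonist added to MDA-kb2 AR-luc cells, incubated 16 h at 37C. Luciferase reporter luminescence quantified, with multiplexed CellTiter-Fluor readout for cell viability.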

[28] = qHTS assay to identify small molecule antagonists of the thyroid receptor (TR) signaling pathway - cell viability counter screen (AID 743064); also: potency is read from the fitted curve at half-maximal effect; nearly all actives have a fitted effect of over 50% in size
In short: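 In rat pituitary GH3.TRE-Luc reporter cells co-exposed to compound and 1 nM T3 for 23.5 h, cytotoxicity was assessed with CellTiter-Fluor in the same wells, read by fluorescence.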

[29] = qHTS assay to identify small molecule antagonists of the thyroid receptor (TR) signaling pathway (AID 743065); also: potency is read from the fitted curve at half-maximal effect; nearly all actives have a fitted effect of over 55% in size
In short: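 Antagonism measured as loss of luciferase signal in GH3 cells stably carrying a TRE-luciferase reporter, co-treated with compound and T3 (1 nM final) for 23.5 h at 37 C. Viability was read in the same well by CellTiter-Fluor.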

[30] = system: thyroid hormone receptor (rat, GH3 cells); test: qHTS assay to identify small molecule agonists of the thyroid receptor (TR) signaling pathway (AID 743066; calls by dose curve)
[31] = qHTS assay to identify small molecule antagonists of the estrogen receptor alpha (ER-alpha) signaling pathway - cell viability counter screen (AID 743074; calls by dose curve;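 also: HEK293 cells carrying ER-alpha-UAS-bla reporter stimulated with 17beta-estradiol; nearly all actives have a fitted effect of over 45% in size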)
[32] = target: Estrogen receptor (Homo sapiens) (UniProt P03372); test: qHTS assay to identify small molecule agonists of the estrogen receptor alpha (ER-alpha) signaling pathway (AID 743075; calls by dose curve)
[33] = qHTS assay to identify small molecule antagonists of the estrogen receptor alpha (ER-alpha) signaling pathway using the BG1 cell line (AID 743080; calls by dose curve;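 also: BG1 cells stimulated with 17beta-estradiol alongside compound; potency is read from the fitted curve at half-maximal effect; nearly all actives have a fitted effect of over 25% in size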)
In short: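 BG1-Luc-4E2 cells (endogenous full-length ER-alpha, 4xERE luciferase) hormone-starved 5 days in charcoal-stripped FBS, plated 4,000/well for 24 h, then compound plus 17beta-estradiol for 21.5 h at 37 C; ONE-Glo luminescence read.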

Aromatase (Homo sapiens) = Aromatase (Homo sapiens) (UniProt P11511); test: qHTS assay to identify aromatase inhibitors (AID 743083)
[34] = qHTS assay to identify aromatase inhibitors - cell viability counter screen (AID 743084)
[35] = target: Aryl hydrocarbon receptor (Homo sapiens) (UniProt P35869); test: qHTS assay to identify small molecule that activate the aryl hydrocarbon receptor (AhR) signaling pathway (AID 743085);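 also: HG2L7.5c1 human HepG2 liver cells with stably integrated DRE-driven firefly reporter; series mostly up to about 70 µM; nearly all actives have a fitted effect of over 15% in size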
In short: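 AhR agonist activity is inferred from enhanced light output of a DRE-controlled firefly luciferase reporter in HepG2 cells, measured with ONE-Glo following 24 h treatment at 37C.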

[36] = target: Peroxisome proliferator-activated receptor gamma (Homo sapiens) (UniProt P37231); test: qHTS assay to identify small molecule agonists of the peroxisome proliferator-activated receptor gamma (PPARg) signaling pathway (AID 743094; active = well fitted activation curve with a large enough effect in the signal ratio in the repeat runs, not every such curve was filed as active; the % refers to the signal ratio)
In short: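 GeneBLAzer PPARg UAS-bla HEK293H cells carrying a stably integrated beta-lactamase reporter were pre-incubated 5 h at 37C, then exposed to compounds in DMSO for 17 h at 37C; LiveBLAzer B/G FRET substrate was added for 1 h at room temperature and fluorescence read.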

Measured: Potency

Sequence of Androgen receptor (Homo sapiens) (P10275 whole entry, looked up): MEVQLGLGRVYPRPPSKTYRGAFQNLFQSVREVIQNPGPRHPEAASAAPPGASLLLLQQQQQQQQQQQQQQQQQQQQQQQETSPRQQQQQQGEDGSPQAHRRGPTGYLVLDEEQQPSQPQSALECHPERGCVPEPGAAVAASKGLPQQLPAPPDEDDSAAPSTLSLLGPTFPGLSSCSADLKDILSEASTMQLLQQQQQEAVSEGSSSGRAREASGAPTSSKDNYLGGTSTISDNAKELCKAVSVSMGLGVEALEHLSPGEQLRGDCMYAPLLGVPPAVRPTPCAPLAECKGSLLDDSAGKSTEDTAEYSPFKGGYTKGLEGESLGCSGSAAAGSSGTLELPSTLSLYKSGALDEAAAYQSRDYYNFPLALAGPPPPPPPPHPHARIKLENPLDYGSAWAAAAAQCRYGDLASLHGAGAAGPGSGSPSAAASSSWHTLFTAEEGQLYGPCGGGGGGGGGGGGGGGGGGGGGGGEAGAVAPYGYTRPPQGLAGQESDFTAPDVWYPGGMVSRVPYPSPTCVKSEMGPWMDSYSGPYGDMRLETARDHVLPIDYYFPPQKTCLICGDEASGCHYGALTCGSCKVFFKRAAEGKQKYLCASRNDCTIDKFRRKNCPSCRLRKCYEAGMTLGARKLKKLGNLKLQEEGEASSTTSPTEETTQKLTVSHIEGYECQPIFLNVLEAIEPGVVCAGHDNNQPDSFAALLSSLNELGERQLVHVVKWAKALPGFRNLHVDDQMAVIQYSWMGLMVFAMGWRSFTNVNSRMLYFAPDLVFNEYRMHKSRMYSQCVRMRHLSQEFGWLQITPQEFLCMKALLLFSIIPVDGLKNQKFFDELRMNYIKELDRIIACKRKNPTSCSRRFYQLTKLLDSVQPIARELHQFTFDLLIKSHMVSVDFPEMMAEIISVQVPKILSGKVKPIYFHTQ
Sequence of Glucocorticoid receptor (Homo sapiens) (P04150 whole entry, looked up): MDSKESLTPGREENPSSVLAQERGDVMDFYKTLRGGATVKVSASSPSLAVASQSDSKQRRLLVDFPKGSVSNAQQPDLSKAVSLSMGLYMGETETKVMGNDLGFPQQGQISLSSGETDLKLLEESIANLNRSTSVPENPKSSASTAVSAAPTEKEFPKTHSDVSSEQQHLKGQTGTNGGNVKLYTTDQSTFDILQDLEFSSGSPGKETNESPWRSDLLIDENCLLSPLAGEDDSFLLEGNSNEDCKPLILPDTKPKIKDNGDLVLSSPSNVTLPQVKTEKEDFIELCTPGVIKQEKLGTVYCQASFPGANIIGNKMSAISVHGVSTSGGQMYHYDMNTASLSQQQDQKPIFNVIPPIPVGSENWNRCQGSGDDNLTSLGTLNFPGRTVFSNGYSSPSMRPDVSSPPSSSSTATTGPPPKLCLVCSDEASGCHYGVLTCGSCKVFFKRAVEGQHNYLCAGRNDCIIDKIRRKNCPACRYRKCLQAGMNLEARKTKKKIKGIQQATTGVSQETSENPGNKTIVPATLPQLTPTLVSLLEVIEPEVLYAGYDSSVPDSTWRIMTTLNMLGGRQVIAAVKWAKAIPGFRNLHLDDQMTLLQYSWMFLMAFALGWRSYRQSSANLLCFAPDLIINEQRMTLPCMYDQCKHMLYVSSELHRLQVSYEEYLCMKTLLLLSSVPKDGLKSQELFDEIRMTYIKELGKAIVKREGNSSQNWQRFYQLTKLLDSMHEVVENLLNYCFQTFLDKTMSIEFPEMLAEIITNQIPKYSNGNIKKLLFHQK
Sequence of Estrogen receptor (Homo sapiens) (P03372 whole entry, looked up): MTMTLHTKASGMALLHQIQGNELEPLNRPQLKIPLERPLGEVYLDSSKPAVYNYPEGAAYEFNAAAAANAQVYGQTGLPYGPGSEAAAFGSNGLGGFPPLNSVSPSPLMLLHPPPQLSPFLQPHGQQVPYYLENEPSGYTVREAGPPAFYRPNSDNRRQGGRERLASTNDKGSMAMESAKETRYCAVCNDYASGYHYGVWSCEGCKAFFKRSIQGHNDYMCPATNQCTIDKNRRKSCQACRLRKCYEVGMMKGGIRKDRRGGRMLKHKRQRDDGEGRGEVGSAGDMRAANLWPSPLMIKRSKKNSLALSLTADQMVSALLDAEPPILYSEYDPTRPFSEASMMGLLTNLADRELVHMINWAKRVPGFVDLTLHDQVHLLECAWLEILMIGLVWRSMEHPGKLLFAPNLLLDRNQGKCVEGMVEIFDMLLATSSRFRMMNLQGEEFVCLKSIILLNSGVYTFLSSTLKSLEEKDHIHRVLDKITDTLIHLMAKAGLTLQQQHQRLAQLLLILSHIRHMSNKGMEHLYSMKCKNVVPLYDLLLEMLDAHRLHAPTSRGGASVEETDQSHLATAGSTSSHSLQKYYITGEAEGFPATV
Sequence of Aromatase (Homo sapiens) (P11511 whole entry, looked up): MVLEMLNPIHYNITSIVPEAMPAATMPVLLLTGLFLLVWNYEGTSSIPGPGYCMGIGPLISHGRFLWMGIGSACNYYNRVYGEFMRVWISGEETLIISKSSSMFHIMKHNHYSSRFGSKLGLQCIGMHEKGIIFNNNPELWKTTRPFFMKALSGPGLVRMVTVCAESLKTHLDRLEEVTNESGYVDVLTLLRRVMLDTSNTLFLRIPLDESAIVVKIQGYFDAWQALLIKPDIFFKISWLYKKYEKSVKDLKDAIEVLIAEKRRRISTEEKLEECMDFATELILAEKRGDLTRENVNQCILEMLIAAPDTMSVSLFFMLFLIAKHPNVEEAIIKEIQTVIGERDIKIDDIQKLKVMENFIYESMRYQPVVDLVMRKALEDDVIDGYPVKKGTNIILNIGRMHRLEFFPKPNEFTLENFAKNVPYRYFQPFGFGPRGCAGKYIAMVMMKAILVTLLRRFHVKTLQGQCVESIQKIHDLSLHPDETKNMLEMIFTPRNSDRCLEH
Sequence of Peroxisome proliferator-activated receptor gamma (Homo sapiens) (P37231 whole entry, looked up): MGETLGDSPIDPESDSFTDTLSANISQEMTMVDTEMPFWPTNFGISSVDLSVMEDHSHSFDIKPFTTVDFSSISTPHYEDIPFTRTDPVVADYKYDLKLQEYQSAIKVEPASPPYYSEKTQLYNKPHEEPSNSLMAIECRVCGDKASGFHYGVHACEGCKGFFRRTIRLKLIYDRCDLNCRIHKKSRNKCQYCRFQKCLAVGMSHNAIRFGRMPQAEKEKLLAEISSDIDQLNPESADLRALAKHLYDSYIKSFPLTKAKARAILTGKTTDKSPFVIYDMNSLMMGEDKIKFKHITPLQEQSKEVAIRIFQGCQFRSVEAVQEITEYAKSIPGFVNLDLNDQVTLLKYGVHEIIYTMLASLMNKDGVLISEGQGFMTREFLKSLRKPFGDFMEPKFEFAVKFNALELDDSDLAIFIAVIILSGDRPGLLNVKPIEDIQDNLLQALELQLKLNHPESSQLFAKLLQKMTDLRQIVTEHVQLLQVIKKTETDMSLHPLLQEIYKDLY
Sequence of Aryl hydrocarbon receptor (Homo sapiens) (P35869 whole entry, looked up): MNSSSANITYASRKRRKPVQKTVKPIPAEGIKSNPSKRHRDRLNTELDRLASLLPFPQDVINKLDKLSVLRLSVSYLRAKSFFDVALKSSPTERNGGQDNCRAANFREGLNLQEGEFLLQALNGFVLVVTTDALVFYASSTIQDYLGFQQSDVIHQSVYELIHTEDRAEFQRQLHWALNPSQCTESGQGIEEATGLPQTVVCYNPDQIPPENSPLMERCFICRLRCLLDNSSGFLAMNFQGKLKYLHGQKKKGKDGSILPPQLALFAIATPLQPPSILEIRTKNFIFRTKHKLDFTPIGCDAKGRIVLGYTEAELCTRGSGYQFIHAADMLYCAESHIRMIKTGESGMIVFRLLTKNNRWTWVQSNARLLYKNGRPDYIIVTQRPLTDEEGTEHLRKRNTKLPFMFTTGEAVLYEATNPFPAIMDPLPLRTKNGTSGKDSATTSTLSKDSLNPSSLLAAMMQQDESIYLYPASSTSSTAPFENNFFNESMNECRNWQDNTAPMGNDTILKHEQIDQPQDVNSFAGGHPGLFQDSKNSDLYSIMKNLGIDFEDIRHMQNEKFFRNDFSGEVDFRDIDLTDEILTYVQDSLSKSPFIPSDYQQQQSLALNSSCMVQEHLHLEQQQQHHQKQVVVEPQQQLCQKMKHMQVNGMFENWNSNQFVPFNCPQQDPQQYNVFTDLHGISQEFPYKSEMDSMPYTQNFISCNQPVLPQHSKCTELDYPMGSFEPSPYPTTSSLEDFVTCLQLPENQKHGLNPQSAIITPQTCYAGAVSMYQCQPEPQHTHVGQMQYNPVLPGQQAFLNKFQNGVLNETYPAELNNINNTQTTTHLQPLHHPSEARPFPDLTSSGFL

Cc1nnc2n1-c1sc(Br)cc1C(c1ccccc1Cl)=NC2
active: [1] 23.7 µM | [18] 10.7 µM | [21] 26.6 µM | [23] 8.49 µM | [28] 21.1 µM | [29] 26.6 µM | [33] 11.9 µM
inactive: all other assays above
